# Unmarked numbers belong to inactive results.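 The calls were made as follows: active = MAPPIT score above the 99th percentile of random reference set scores in the same batch; inactive = at or below it.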
# Tested on: CG7945
# Assay: MAPPIT interaction score (arbitrary units); higher = stronger binary interaction signal, active = hit call of the paper
# Conditions: MAPPIT configuration: N-C; pair source set: Lit-BM-16
# Protocol: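 MAPPIT in HEK293T cells: Drosophila bait and prey ORFs (from the FlyBi ORF collection) were co-transfected in quadruplicate, with two wells stimulated by erythropoietin. Interaction-dependent JAK-STAT activation was read out with a STAT-responsive firefly luciferase reporter. Positive calls use the 99th percentile of random reference set (RRS) scores within each batch […]. Batches Dvs01 and Dvs02 used the N-N configuration and Dvs04 the N-C configuration. Pairs come from FlyBi screens, CuraGen, DPiM, Finley Y2H, Lit-BM-16, Lit-BS-16 and RRS.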
# 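Also: HEK293T cells with Epo stimulation, STAT-responsive firefly luciferase reporter, fold induction versus unstimulated cells divided by the larger fold induction of two negative controls lacking either bait or prey.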
row,Substance,MAPPIT interaction score
1,DnaJ-1,1.15
